# Assay results: PubChem BioAssay AID1489 (National Center for Advancing Translational Sciences (NCATS), 2009)
# Records with an inconclusive call do not appear. A number with no mark means an inactive call. Active and inactive are the calls of the source. Calls come from the whole dose curve; as a rule, active = well fitted antagonist curve with a large enough effect in the main read-out, with a control signal flat; inconclusive = small, poorly fitted or top-dose-only effect; inactive = no such curve, though single readings can be large or run the other way.
# Target: Neuropeptide S receptor (Homo sapiens) (UniProt Q6W5P4)
# Sequence (Q6W5P4 whole entry, looked up): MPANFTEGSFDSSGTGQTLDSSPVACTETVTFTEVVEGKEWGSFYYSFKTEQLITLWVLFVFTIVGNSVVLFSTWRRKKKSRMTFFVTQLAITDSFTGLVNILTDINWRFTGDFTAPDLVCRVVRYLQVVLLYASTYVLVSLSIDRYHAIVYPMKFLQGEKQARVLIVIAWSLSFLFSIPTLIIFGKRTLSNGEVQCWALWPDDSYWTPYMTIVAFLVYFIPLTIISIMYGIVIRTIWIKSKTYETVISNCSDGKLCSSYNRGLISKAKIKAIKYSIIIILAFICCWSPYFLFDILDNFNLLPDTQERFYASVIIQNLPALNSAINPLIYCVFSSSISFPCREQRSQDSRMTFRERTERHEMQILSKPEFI
# Assay: Confirmation Concentration-Response Assay for Antagonists of the Neuropeptide S Receptor: Calcium Signal Transduction
# Conditions: CHO-NPSR cells, NPS-induced calcium flux, FDSS; series mostly up to 19.3 µM; activity change, negative = inhibition: at the top concentration
# Excerpt: NIH Chemical Genomics Center [NCGC] NIH Molecular Libraries Probe Production centers Network [MLPCN] MLPCN Grant: X01-DA026210-01 Assay Submitter (PI): Heilig, Markus Alexander NCGC Assay Overview: Neuropeptide S receptor (NPSR), previously known as GPR154, is a recently de-orphanized G protein coupled receptor. Its endogenous ligand is the 20 amino acids peptide Neuropeptide S (NPS). […] NPS and its receptor are found in various tissues. Specifically they are highly expressed in brain areas that have been implicated in modulation of arousal, stress and anxiety. Central administration of NPS in mice produces an unusual profile of activity by inducing wakefulness and arousal, while at the same time suppressing anxiety. Therefore, NPSR may represent a novel drug target for the treatment of sleep and anxiety disorders. To identify NPSR antagonists, we developed a cell-based assay with transfected NPS receptor. NPS can stimulate the production of cAMP as well as release intracellular calcium in Chinese hamster ovary cells stably expressing NPS receptor. This change in intracellular calcium can be detected using a calcium indicator dye on a calcium imaging plate reader system (FDSS).
# NCGC Assay Protocol Summary: A Chinese hamster ovary (CHO) cell line stably expressing the NPS receptor (CHO-NPSR) was obtained from Dr. Heilig lab at NIAAA and maintained in F-12 Kaighn's media (Invitrogen, Carlsbad, CA, 21127) supplemented with 10 % FBS, 100 units/ml penicillin, 100 ug/ml streptomycin and 250 ug/ml geneticin at 37C, 5% CO2 in a humidified atmosphere. Before the assay, aliquots of cells were frozen and stored at -135C. The assay was performed on a FDSS-7000 kinetic plate reader in 1536-well format. For both agonist (1-220s) and antagonist (221-400s) phases, the maximums of kinetic fluorescence responses were converted separately into text files using the instrument's software data export utility. Data for agonist response were normalized to the controls for basal activity (DMSO only) and 100% activation (NPS). […] AC50 values were determined from concentration-response data modeled with the standard Hill equation. NPS 1536-well FDSS assay protocol: (1) Frozen CHO-NPSR cells were thaw, washed once with fresh media and resuspended in F-12 Kaighn's media supplemented with 10 % FBS, 100 units/ml penicillin and 100 ug/ml streptomycin. Cells were plated at 3 ul/well (1200 cells) to black, clear-bottom, tissue-culture treated 1536-well plates, and then cultured at 37C, 5 % CO2 for 16 to 30 hours. (2) Add 3 ul of calcium dye (from High Performance PBX Calcium Assay Kit, BD Biosciences). The calcium dye was prepared according to the manufactory's instruction. (3) Incubation at 37C, 5 % CO2 for 60 to 120 min. (4) Load plates to FDSS-7000. The following steps were performed on FDSS-7000. (5) Record fluorescent background (Ex 480 nm, Em 520-560 nm) for 10 s. (6) Add 23 nl/well of compound in DMSO solution. The final titration for each compound was between 0.6 nM and 46 uM. Record agonist response for 210 s. (7) Add 2 ul of stimulation reagent (1X HBSS buffer, 0.1% BSA, 60 nM NPS). Record antagonist response for 140 s. Keywords: MLSMR, MLPCN, NIH Roadmap, qHTS, NCGC, NPS, Neuropeptide S Antagonists
SMILES,"activity change, negative = inhibition [%]",Potency
COc1cc(/C=C2\SC(c3ccc(C)cc3)=NC2=O)cc(OC)c1O,7.8,
Cc1ccc(-c2ccc(/C=C3\C(=O)ON=C3c3ccccc3)o2)c([N+](=O)[O-])c1,,2.82 µM (active)
NC(=S)N/N=C/c1ncc(C(F)(F)F)cc1Cl,-1.3,
CN(C)C(=S)N=Nc1[nH]c2ccccc2c1O,15.4,
O=c1cc(CNCCCO)c2ccccc2[nH]1,-1.54,
COCCCn1cnc2c(c1=O)c1nc3ccccc3nc1n2CCc1ccccc1,9.86,
C(=N\Nc1nc(-c2ccccn2)nc2ccccc12)/c1ccccc1,1.74,
CCOC(=O)C1CCCN(c2ncnc3c2oc2ccccc23)C1 (stereo not given),,12.6 µM (active)
C=CCOc1c(Cl)cc(CNc2ccc(N(C)C)cc2)cc1OC,-13.4,
O=C(CSC1=NCCS1)Nc1ccnc2ccccc12,-15.5,
Cc1nn(C)cc1/C=N/NC(=S)Nc1ccccc1,3.91,
Cc1ccc(Nc2cc(C)nn2-c2nc(C)cc(C)n2)cc1,24.7,
CN(CC(=O)NCc1ccc(F)cc1)S(=O)(=O)c1cccc2nsnc12,7.19,
O=C(Nc1nccs1)C1CCCN1S(=O)(=O)c1ccc(Cl)cc1 (stereo not given),0.929,
Cn1c(COc2ccccc2)nnc1SCc1cc(=O)[nH]c2ccccc12,-4.37,
Cn1nc(-c2ccc(Cl)cc2)nc2c(=O)n(C)c(=O)nc1-2,25.8,
COC(=O)c1ccc(C(=O)OC)c(NC(=O)CSc2cccc[n+]2[O-])c1,17.1,
Cc1nnc(NC(=O)c2cccc(S(=O)(=O)N3CCc4ccccc43)c2)s1,23.8,
CCC(Sc1ccc2nnc(-c3cccnc3)n2n1)C(=O)O (stereo not given),-3.7,
O=C(O)c1cccc(Nc2ncnc3ccccc23)c1,-7.58,

SMILES,"activity change, negative = inhibition [%]",Potency
COc1ccc(C2c3c(ncn(CCN4CCOCC4)c3=N)Oc3ccc4ccccc4c32)cc1OC (stereo not given),,1.58 µM (active)
Cc1cc(OCC(=O)c2ccc(Br)cc2)ccc1N1C(=O)CCC1=O,-13.3,
Cc1ccc(NC(=S)NNC(C)(C)C)cc1,9.85,
CC(=O)c1sc(-c2ccccc2)cc1NS(=O)(=O)c1ccccc1,19.9,
O=C(/C(=C/c1ccc(Cl)cc1)c1nc2ccccc2[nH]1)c1cccs1,,8.91 µM (active)
CCOC(=O)c1cnc(-n2nc(C)cc2C)nc1Nc1ccc(C)cc1,-19.5,
CC1(C)Cc2c(c(N3CCOCC3)nc3sc4c(NCC5CCCO5)nnnc4c23)CS1 (stereo not given),-40.4,
NC(=O)OCC(COC(N)=O)c1ccccc1,20.6,
COc1ccccc1-c1nnc(SC2CCc3ccccc3NC2=O)s1 (stereo not given),-30,
COCCCn1c(SCc2cc(=O)[nH]c3ccccc23)nnc1-c1ccco1,15.8,
O=C(N1CCOCC1)C1(c2ccc(Cl)cc2)CCCC1,17.2,
O=C(/C=C/c1ccco1)NC(=S)Nc1nc(-c2ccc3ccccc3c2)cs1,4.33,
CC1(C)O[C@@H]2C[C@H]3[C@@H]4C[C@H](F)C5=CC(=O)CC[C@]5(C)[C@H]4[C@@H](O)C[C@]3(C)[C@]2(C(=O)CO)O1,34.2,
C/C(=N\NC(=S)NC1CCCCC1)c1c(F)cccc1F,-22.3,
CCc1ccc2oc(-c3cc(N)cc(C)c3O)nc2c1,12,
Oc1ccc(N=Nc2nccs2)c(O)c1,-0.946,
Nn1c(COc2ccccc2)nnc1SCc1cc(=O)[nH]c2ccccc12,7.99,
CN(C)c1ccc(N2CN=C3SCC(=O)N3C2)cc1,10.4,
C/C(=N\Nc1ncc(Cl)cc1Cl)c1ccccn1,,2.51 µM (active)
Cc1cccc(-c2nnc(SCc3cc(=O)[nH]c4ccccc34)n2C)c1,-8.64,
